The results in this text go back to PubChem BioAssay (NCATS).

The structures appear in SMILES notation. Results filed as inconclusive are left out. The source made the active and inactive calls. Calls come from the whole dose curve; as a rule, active = well fitted curve in the direction sought with a large enough effect; inconclusive = small, poorly fitted or top-dose-only effect, or another doubt; inactive = no such curve, though single readings can be large; an effect the other way counts as inactive or inconclusive.

Assay [1] in a line: qHTS of pediatric cancer cell lines to identify multiple opportunities for drug repurposing: Primary screen for BT-37 cells (AID 1347094). Note: potency is the fitted concentration of half-maximal effect. The conditions noted are these: BT-37 viability, CellTiter-Glo luminescence, 48 h; series mostly up to 57.3 µM. The method in brief:
(§1)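 Readout: CellTiter-Glo luminescence, 48 h treatment. Controls DMSO (neutral) and bortezomib 2.3 µM final (positive). Potency and efficacy taken from primary-screen concentration-response curves.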

Assay [2] in a line: qHTS of pediatric cancer cell lines to identify multiple opportunities for drug repurposing: Primary screen for NB-EBc1 cells (AID 1347095). Note: potency is the fitted concentration of half-maximal effect. The conditions noted are these: NB-EBc1 neuroblastoma viability, CellTiter-Glo luminescence, 48 h; series mostly up to 46 µM. The method in brief:
as §1

The nature of assay [3]: qHTS of pediatric cancer cell lines to identify multiple opportunities for drug repurposing: Primary screen for U-2 OS cells (AID 1347096). Note: nearly all actives have a fitted effect of over 50% in size. The conditions noted are these: U-2 OS viability, CellTiter-Glo luminescence, 48 h; series mostly up to 46 µM. The method in brief: (§2)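 Cells (500-1,000/well) rested 5 h, then received compounds for 48 h; metabolically active cells were measured by CellTiter-Glo luminescence. Final concentrations spanned up to 46 µM (MIPE, 11-point) or 0.59 nM-46 µM (NPC, 8-point) in primary screens, 11-point in follow-ups.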

Assay [4] can be described thus: qHTS of pediatric cancer cell lines to identify multiple opportunities for drug repurposing: Primary screen for Saos-2 cells (AID 1347097). Note: nearly all actives have a fitted effect of over 40% in size. Conditions: Saos-2 viability, CellTiter-Glo ATP luminescence, 48 h; series mostly up to 46 µM. Summed up: as §1
Background: Quantitative high-throughput screening tests each substance at several concentrations.

A short description of assay [5]: qHTS of pediatric cancer cell lines to identify multiple opportunities for drug repurposing: Primary screen for SK-N-SH cells (AID 1347098). Note: nearly all actives have a fitted effect of over 65% in size. Note: potency is the fitted concentration of half-maximal effect. The conditions noted are these: SK-N-SH viability, CellTiter-Glo luminescence, 48 h; series mostly up to 57 µM. The method in brief:
as §2

Assay [6] in a line: qHTS of pediatric cancer cell lines to identify multiple opportunities for drug repurposing: Primary screen for NB1643 cells (AID 1347099). Note: nearly all actives have a fitted effect of over 50% in size. Note: potency is the fitted concentration of half-maximal effect. The conditions noted are these: NB1643 neuroblastoma viability, CellTiter-Glo luminescence, 48 h; series mostly up to 46 µM. The method in brief: as §1
Assay [7] is described as follows: qHTS of pediatric cancer cell lines to identify multiple opportunities for drug repurposing: Primary screen for LAN-5 cells (AID 1347100). The conditions noted are these: LAN-5 neuroblastoma viability, CellTiter-Glo luminescence, 48 h; series mostly up to 46 µM. The method in brief: as §2
A short description of assay [8]: qHTS of pediatric cancer cell lines to identify multiple opportunities for drug repurposing: Primary screen for BT-12 cells (AID 1347101). Note: nearly all actives have a fitted effect of over 25% in size. Conditions: BT-12 viability, CellTiter-Glo luminescence, 48 h; series mostly up to 57.3 µM. The method in brief:
as §2

A short description of assay [9]: qHTS of pediatric cancer cell lines to identify multiple opportunities for drug repurposing: Primary screen for Rh18 cells (AID 1347102). Note: nearly all actives have a fitted effect of over 65% in size. The conditions noted are these: Rh18 rhabdomyosarcoma viability, CellTiter-Glo luminescence, 48 h; series mostly up to 46 µM. The method in brief:
as §2

Assay [10] can be described thus: qHTS of pediatric cancer cell lines to identify multiple opportunities for drug repurposing: Primary screen for OHS-50 cells (AID 1347103). Note: nearly all actives have a fitted effect of over 40% in size. Note: potency is the fitted concentration of half-maximal effect. The conditions noted are these: OHS-50 osteosarcoma viability, CellTiter-Glo luminescence, 48 h; series mostly up to 57.3 µM. Summed up:
as §2

Assay [11] can be described thus: qHTS of pediatric cancer cell lines to identify multiple opportunities for drug repurposing: Primary screen for RD cells (AID 1347104). Note: nearly all actives have a fitted effect of over 55% in size. Note: potency is the fitted concentration of half-maximal effect. The conditions noted are these: RD rhabdomyosarcoma viability, CellTiter-Glo luminescence, 48 h; series mostly up to 46 µM. The method in brief: as §1
Assay [12] is described as follows: qHTS of pediatric cancer cell lines to identify multiple opportunities for drug repurposing: Primary screen for MG 63 (6-TG R) cells (AID 1347105). Note: nearly all actives have a fitted effect of over 50% in size. Conditions: MG 63 (6-TG R) viability, CellTiter-Glo, 48 h; series mostly up to 46 µM. The method in brief: as §1
Assay [13] can be described thus: qHTS of pediatric cancer cell lines to identify multiple opportunities for drug repurposing: Primary screen for control Hh wild type fibroblast cells (AID 1347106).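 Note: a drop in luminescence marks cytotoxicity and a rise apparent proliferation; nearly all actives have a fitted effect of over 55% in size.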 Conditions: Hh wild-type fibroblast viability, CellTiter-Glo luminescence, 48 h; series mostly up to 46 µM. Summed up: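 Cells (500-1,000/well) in growth media were settled 5 h at 37 degrees C, then given compounds for 48 h. Viability was read as CellTiter-Glo luminescence. Primary runs used MIPE at 11 points (0.78 nM-46 µM) and NPC at 8 points (0.59 nM-46 µM); follow-ups used 11 points.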

Assay [14] can be described thus: qHTS of pediatric cancer cell lines to identify multiple opportunities for drug repurposing: Primary screen for Rh30 cells (AID 1347107). Note: nearly all actives have a fitted effect of over 75% in size. The conditions noted are these: Rh30 rhabdomyosarcoma viability, CellTiter-Glo luminescence, 48 h; series mostly up to 46 µM. Summed up:
as §2

A short description of assay [15]: qHTS of pediatric cancer cell lines to identify multiple opportunities for drug repurposing: Primary screen for Rh41 cells (AID 1347108).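 Note: luminescence drop marks cytotoxic hits; nearly all actives have a fitted effect of over 70% in size.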 The conditions noted are these: Rh41 rhabdomyosarcoma viability, CellTiter-Glo luminescence, 48 h; series mostly up to 46 µM. The method in brief: as §1
A short description of assay [16]: qHTS of pediatric cancer cell lines to identify multiple opportunities for drug repurposing: Confirmatory screen for NB1643 cells (AID 1347109). Note: nearly all actives have a fitted effect of over 45% in size. The conditions noted are these: NB1643 neuroblastoma cell viability; series mostly up to 45.9 µM. The method in brief: as §2
Assay [17] is described as follows: qHTS of pediatric cancer cell lines to identify multiple opportunities for drug repurposing: Confirmatory screen for BT-12 cells (AID 1347112). Note: nearly all actives have a fitted effect of over 55% in size. The conditions noted are these: BT-12 rhabdoid tumor cells, viability; series mostly up to 45.9 µM. The method in brief: as §2

With `O=C1NCC2(CCN(CCc3ccccc3)CC2)O1`, the Potency result in [1], in assay [2], in assay [3], in assay [4], in assay [5] and in assay [6] was “inactive” in each case. For the same compound, the Potency entry in assay [7], in assay [8], in [9], in [10], in [11] and in assay [12] was “inactive” in each case. The Potency entry in assay [13], in assay [14] and in [15] was “inactive” in each case.

As to `C[C@@H](O)[C@H]1C(=O)N2C(C(=O)O)=C(S[C@@H]3CN[C@H](C(=O)N(C)C)C3)[C@H](C)[C@H]12`, the Potency result in assay [1], in assay [2], in assay [3], in [4], in assay [5] and in assay [7] was “inactive” in each case. In addition, the Potency entry in assay [8], in assay [9], in assay [10], in assay [11], in [12] and in [13] was “inactive” throughout. Further, the Potency entry in assay [14] and in [15] was “inactive” each time.

Turning to `CC(=O)N[C@@H](CS)C(=O)O`, the Potency result in assay [1], in [2], in [3], in assay [4], in [5] and in assay [6] was “inactive” in each case. Besides, the Potency entry in assay [7], in [8], in assay [9], in [10], in assay [11] and in assay [12] was “inactive” in each case. In addition, the Potency result in assay [13] and in [14] was “inactive” throughout.

For `O=c1c(-c2ccc(O)cc2)coc2cc(OC3O[C@H](CO)[C@H](O)[C@H](O)[C@H]3O)cc(O)c12` (some centres undefined), the Potency was 21.7 µM (active) in [1], 18.7 µM (active) in assay [2], 9.61 µM (active) in [5] and 6.62 µM (active) in assay [11]. For the same compound, the Potency entry in assay [3], in [4], in assay [10] and in [12] was “inactive” in each case.

On to `CN1C[C@H]2c3ccccc3Oc3ccc(Cl)cc3[C@@H]2C1`, for which the Potency entry in [1], in assay [2], in [3], in assay [4], in assay [5] and in assay [7] was “inactive” throughout. Further, the Potency entry in assay [8], in assay [9], in assay [11], in assay [12], in assay [13] and in assay [14] was “inactive” in each case. In addition, in assay [15], the Potency entry is “inactive”. Moreover, the Potency in assay [10] is 21.9 µM (active).

For the compound `CC(=Cc1ccccc1)C=C1SC(=S)N(CC(=O)O)C1=O`, the Potency entry in assay [1], in assay [2], in assay [3], in [4], in assay [6] and in [7] was “inactive” throughout. The Potency result in [8], in [9], in assay [10], in assay [11], in assay [12] and in assay [13] was “inactive” throughout. Further, the Potency entry in [14] and in assay [15] was “inactive” throughout. In addition, in assay [5], the Potency is 21.5 µM (active).

Regarding `O=C(O)c1cc(-c2ccccc2)nc2ccccc12`, the Potency result in assay [1], in assay [2], in assay [3], in assay [4], in [5] and in [6] was “inactive” throughout. The Potency result in [7], in assay [8], in assay [9], in assay [10], in [11] and in [13] was “inactive” in each case. In addition, the Potency entry in [14] and in [15] was “inactive” throughout.

As for `CCn1cc(C(=O)O)c(=O)c2ccc(C)nc21`, the Potency result in [1], in assay [2], in assay [3], in assay [4], in assay [6] and in assay [7] was “inactive” each time. Also, the Potency result in [8], in assay [9], in assay [10], in assay [11], in assay [12] and in assay [13] was “inactive” each time. The Potency entry in assay [14] is “inactive”.

With `COC[C@@H](c1ccc(C(F)(F)F)cc1)N1CCN(C2(C)CCN(C(=O)c3c(C)ncnc3C)CC2)C[C@H]1C`, the Potency entry in assay [1], in [2], in assay [3], in assay [4], in [8] and in assay [9] was “inactive” in each case. The Potency result in assay [11] and in assay [14] was “inactive” throughout. Further, the Potency in assay [6] was 18.7 µM (active).

For `NC(N)=Nc1nc(CSCC/C(N)=N/S(N)(=O)=O)cs1`, the Potency entry in assay [1], in [2], in assay [3], in [4], in [5] and in assay [7] was “inactive” each time. Moreover, the Potency result in assay [8], in assay [9], in [10], in [11], in assay [12] and in assay [13] was “inactive” throughout. The Potency result in assay [14] and in assay [15] was “inactive” in each case.

Take `O=C1NC(=O)C(c2ccccc2)(c2ccccc2)N1`: the Potency entry in assay [1], in assay [2], in assay [3], in assay [4], in [5] and in assay [6] was “inactive” in each case. Further, the Potency entry in [7], in assay [8], in assay [9], in assay [10], in [11] and in assay [12] was “inactive” throughout. The Potency result in assay [13], in [14] and in assay [15] was “inactive” in each case.

In the case of `O=C(O)CCc1nc(-c2ccccc2)c(-c2ccccc2)o1`, the Potency entry in assay [1], in assay [2], in [3], in assay [4], in assay [5] and in assay [7] was “inactive” in each case. The Potency result in [9], in assay [10], in assay [11], in assay [12], in [13] and in [14] was “inactive” each time. In assay [15], the Potency entry is “inactive”.

Regarding `CCCCCN(C)CCC(O)(P(=O)(O)O)P(=O)(O)O`, the Potency result in assay [1], in [2], in assay [3], in assay [4], in assay [5] and in [6] was “inactive” throughout. Moreover, the Potency entry in assay [7], in assay [8], in assay [9], in assay [10], in assay [11] and in [13] was “inactive” in each case. Besides, the Potency result in [14] and in assay [15] was “inactive” throughout.

For the compound `COc1cccc(-c2cc(=O)c3ccccc3o2)c1N`, the Potency entry in [1], in [2], in [3], in assay [4], in [7] and in [8] was “inactive” in each case. The Potency result in assay [9], in assay [10], in [13], in assay [14], in [16] and in assay [17] was “inactive” in each case. Besides, the Potency in assay [6] was 20.9 µM (active); in [11] it was 13.2 µM (active).

On to `CN(C)c1cc(NC(=O)CNC(C)(C)C)c(O)c2c1C[C@@H]1C[C@H]3[C@H](N(C)C)C(=O)C(C(N)=O)=C(O)[C@@]3(O)C(=O)C1=C2O`, for which the Potency entry in assay [1], in assay [2], in [3], in [4], in [5] and in assay [8] was “inactive” throughout. Further, the Potency result in assay [9], in [10], in assay [11], in assay [12], in assay [13] and in assay [14] was “inactive” in each case. Also, the Potency result in [15] was “inactive”.
